Reference: article PMC7862700, “An all-to-all approach to the identification of sequence-specific readers for epigenetic DNA modifications on cytosine”

Tests used:
Test in all cases: DAPPL (digital affinity profiling via proximity ligation, sequencing); 10 mM Tris-HCl pH 7.5, 50 mM NaCl, 1 mM DTT, 4% glycerol, room temperature, 30 min; GST-TFs on glutathione beads, 16-mer random dsDNA library, 0.1% formaldehyde crosslink after washing; high values mean tight binding
[1] = target: T1, FEV (Homo sapiens, UniProt Q99581 1-238); conditions: protein: recombinant; tags: N-terminal GST; dsDNA, one strand shown
T1 sequence: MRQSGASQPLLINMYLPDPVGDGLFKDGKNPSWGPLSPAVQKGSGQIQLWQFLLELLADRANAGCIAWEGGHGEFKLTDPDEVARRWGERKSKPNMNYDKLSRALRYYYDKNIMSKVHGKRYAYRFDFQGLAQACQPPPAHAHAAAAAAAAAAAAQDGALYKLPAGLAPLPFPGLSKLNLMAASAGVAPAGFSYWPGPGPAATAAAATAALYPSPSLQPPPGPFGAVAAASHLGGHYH
Procedure, shortened: (§1)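 After expression in yeast as GST fusions, human transcription factors were bound to glutathione beads, DNA-barcoded and mixed with a tag-only sample. The pools were incubated with 200 nmole of a 16-mer random double-stranded DNA library in Tris/NaCl/DTT/glycerol buffer (30 min, room temperature), washed and crosslinked with 0.1% formaldehyde. Proximity ligation with BsaI/T4 ligase ran for 1 h at 37 °C, before PCR amplification and sequencing on an Illumina NextSeq500. Binding signal is a hexamer's read frequency for a factor divided by its frequency for the tag-only sample.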

[2] = target: ETV5 (Homo sapiens, UniProt P41161 1-510); conditions: protein: recombinant; tags: N-terminal GST; dsDNA, one strand shown
Sequence of ETV5 (P41161 whole entry): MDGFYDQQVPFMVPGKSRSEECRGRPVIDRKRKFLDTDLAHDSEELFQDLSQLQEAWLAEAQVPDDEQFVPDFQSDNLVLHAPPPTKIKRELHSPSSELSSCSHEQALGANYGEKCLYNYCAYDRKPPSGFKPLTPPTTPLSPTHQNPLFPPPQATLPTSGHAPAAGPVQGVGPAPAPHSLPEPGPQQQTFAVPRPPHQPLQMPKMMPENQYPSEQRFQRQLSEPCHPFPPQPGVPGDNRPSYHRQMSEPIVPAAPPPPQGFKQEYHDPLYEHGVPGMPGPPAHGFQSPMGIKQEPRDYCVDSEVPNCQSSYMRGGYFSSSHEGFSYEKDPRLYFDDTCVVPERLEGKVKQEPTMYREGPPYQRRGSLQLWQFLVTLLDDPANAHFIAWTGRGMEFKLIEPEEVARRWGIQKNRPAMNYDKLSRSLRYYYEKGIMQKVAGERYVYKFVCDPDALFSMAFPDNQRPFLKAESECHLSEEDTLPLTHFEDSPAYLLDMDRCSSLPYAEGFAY
Procedure, shortened: as §1

[3] = target: HSF1 (Homo sapiens, UniProt Q00613 1-529); conditions: protein: recombinant; tags: N-terminal GST; chain copies: 3; dsDNA, one strand shown
Sequence of HSF1 (Q00613 whole entry): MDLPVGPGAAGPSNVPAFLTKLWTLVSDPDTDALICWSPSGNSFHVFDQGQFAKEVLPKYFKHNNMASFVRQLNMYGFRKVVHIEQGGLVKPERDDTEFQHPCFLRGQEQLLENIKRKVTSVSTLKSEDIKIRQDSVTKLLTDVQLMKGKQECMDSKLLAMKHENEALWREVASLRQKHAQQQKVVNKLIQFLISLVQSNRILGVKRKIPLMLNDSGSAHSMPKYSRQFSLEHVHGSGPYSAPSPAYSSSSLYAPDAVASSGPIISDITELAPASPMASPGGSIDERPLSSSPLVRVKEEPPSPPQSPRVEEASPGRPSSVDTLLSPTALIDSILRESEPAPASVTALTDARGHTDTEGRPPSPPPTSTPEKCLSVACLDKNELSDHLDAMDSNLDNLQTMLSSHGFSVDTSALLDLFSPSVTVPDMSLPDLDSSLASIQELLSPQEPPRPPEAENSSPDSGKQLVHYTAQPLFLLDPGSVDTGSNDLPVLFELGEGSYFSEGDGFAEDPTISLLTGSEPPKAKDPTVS
Procedure, shortened: as §1

[4] = target: T2, SPIC (Homo sapiens, UniProt Q8N5J4 1-248); conditions: protein: recombinant; tags: N-terminal GST; dsDNA, one strand shown
T2 sequence: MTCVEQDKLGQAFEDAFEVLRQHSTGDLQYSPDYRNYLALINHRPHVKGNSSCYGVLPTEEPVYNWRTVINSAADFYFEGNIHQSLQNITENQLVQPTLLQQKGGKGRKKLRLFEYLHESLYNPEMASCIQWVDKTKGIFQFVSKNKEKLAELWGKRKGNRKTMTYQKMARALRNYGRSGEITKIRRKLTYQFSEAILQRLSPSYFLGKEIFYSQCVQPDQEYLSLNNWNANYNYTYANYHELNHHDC
Procedure, shortened: as §1

[5] = target: ELF4 (Homo sapiens, UniProt Q99607 1-663); conditions: protein: recombinant; tags: N-terminal GST; dsDNA, one strand shown
Sequence of ELF4 (Q99607 whole entry): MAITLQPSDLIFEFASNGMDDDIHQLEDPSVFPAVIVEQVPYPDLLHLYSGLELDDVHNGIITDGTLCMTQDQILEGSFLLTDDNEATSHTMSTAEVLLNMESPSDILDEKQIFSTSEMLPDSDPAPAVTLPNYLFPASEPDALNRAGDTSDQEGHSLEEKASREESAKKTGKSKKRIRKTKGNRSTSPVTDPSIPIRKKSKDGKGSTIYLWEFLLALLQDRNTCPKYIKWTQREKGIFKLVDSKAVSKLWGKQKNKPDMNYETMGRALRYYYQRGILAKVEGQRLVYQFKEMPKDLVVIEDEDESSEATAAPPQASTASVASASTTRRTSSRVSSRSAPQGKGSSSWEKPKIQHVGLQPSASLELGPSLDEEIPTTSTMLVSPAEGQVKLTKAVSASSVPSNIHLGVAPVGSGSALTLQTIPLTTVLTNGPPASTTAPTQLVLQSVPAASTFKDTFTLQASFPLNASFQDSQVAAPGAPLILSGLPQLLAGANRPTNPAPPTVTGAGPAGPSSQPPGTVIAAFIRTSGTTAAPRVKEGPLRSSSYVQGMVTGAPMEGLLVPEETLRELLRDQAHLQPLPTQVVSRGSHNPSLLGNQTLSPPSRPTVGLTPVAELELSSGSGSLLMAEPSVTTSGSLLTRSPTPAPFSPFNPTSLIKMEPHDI
Procedure, shortened: as §1

[6] = target: T3, ELK4 (Homo sapiens, UniProt P28324-2 1-405); conditions: protein: recombinant; tags: N-terminal GST; dsDNA, one strand shown
T3 sequence: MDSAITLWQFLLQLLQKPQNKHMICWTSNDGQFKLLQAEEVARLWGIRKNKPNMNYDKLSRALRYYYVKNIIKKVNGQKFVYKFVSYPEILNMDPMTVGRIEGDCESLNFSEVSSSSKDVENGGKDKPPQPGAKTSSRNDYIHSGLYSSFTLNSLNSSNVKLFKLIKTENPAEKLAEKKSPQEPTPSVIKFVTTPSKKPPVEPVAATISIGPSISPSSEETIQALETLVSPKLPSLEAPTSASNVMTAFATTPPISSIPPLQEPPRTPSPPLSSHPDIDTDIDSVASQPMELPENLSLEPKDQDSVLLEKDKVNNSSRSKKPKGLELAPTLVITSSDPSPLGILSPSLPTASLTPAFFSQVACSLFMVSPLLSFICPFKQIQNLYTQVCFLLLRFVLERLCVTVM
Procedure, shortened: as §1

[7] = target: T4, ETV2 (Homo sapiens, UniProt O00321 1-342); conditions: protein: recombinant; tags: N-terminal GST; dsDNA, one strand shown
T4 sequence: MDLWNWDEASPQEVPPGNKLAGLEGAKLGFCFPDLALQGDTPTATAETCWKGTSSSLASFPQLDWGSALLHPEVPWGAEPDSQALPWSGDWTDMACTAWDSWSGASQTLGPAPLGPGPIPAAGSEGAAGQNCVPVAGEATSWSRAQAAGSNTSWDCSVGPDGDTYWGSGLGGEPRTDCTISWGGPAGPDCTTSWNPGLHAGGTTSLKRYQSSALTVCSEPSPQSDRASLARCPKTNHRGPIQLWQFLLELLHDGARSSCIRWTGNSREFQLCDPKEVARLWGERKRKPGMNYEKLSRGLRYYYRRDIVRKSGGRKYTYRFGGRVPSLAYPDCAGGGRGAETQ
Procedure, shortened: as §1

[8] = target: T5, ELF3 (Homo sapiens, UniProt P78545 1-371); conditions: protein: recombinant; tags: N-terminal GST; dsDNA, one strand shown
T5 sequence: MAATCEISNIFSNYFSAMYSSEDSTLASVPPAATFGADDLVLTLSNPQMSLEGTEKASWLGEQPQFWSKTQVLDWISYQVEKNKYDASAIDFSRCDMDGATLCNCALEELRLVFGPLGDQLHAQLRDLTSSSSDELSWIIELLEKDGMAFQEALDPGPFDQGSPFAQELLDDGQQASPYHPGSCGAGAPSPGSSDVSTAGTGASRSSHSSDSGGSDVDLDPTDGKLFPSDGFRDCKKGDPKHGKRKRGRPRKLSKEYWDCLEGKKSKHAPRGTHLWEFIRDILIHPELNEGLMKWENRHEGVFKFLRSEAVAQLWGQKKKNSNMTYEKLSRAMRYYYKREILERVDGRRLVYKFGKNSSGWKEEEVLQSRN
Procedure, shortened: as §1

[9] = target: CRX (Homo sapiens, UniProt O43186 1-299); conditions: protein: recombinant; tags: N-terminal GST; dsDNA, one strand shown
Sequence of CRX (O43186 whole entry): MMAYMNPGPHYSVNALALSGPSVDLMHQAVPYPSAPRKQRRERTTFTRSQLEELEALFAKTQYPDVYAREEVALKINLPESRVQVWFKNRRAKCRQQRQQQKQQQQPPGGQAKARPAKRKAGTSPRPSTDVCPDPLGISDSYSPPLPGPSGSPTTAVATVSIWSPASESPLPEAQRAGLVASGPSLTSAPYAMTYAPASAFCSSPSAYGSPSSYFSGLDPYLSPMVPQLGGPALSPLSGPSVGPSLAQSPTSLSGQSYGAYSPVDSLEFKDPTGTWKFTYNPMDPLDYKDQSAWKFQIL
Procedure, shortened: as §1

[10] = target: ETV1 (Homo sapiens, UniProt P50549 1-477); conditions: protein: recombinant; tags: N-terminal GST; dsDNA, one strand shown
Sequence of ETV1 (P50549 whole entry): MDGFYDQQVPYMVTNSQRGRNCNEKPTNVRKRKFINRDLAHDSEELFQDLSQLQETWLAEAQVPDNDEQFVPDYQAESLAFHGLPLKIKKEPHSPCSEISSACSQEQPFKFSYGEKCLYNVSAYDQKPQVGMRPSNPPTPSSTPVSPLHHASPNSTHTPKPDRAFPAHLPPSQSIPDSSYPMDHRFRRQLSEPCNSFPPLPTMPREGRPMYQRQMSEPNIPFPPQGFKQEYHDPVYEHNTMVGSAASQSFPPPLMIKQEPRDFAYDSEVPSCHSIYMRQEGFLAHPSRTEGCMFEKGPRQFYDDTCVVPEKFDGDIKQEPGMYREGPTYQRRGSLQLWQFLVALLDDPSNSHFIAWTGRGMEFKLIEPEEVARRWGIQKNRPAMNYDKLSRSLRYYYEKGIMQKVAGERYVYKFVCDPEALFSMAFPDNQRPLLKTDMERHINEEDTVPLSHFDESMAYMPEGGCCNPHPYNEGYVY
Procedure, shortened: as §1

[11] = target: T6, ERF (Homo sapiens, UniProt P50548 1-548); conditions: protein: recombinant; tags: N-terminal GST; dsDNA, one strand shown
T6 sequence: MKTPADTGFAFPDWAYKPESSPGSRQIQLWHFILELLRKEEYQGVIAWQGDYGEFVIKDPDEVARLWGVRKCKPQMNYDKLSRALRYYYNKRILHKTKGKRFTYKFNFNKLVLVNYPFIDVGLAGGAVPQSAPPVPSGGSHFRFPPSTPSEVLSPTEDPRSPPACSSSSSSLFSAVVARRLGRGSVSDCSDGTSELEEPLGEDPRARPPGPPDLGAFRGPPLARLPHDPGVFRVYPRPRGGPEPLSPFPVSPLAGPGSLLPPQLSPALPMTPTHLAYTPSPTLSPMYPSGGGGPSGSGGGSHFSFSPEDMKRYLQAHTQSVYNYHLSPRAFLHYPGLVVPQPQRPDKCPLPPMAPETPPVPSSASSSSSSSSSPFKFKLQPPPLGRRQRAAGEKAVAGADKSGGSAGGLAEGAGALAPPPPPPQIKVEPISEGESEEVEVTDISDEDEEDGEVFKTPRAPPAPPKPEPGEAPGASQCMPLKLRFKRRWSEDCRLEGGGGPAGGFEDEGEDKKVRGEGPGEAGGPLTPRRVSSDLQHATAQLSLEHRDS
Procedure, shortened: as §1

[12] = target: T7, ETV3L (Homo sapiens, UniProt Q6ZN32 1-361); conditions: protein: recombinant; tags: N-terminal GST; dsDNA, one strand shown
T7 sequence: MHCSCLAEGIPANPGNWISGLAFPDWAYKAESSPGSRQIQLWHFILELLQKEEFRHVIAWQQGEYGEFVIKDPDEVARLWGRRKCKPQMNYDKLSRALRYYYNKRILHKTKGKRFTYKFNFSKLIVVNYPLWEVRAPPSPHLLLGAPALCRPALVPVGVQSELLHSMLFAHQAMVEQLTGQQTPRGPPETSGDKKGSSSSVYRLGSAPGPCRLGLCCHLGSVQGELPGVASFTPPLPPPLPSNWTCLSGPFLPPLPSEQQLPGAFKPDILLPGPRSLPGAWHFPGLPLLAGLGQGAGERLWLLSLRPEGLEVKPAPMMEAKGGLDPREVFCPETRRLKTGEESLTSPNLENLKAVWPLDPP
Procedure, shortened: as §1

[13] = target: T8, ETS2 (Homo sapiens, UniProt P15036 1-469); conditions: protein: recombinant; tags: N-terminal GST; dsDNA, one strand shown
T8 sequence: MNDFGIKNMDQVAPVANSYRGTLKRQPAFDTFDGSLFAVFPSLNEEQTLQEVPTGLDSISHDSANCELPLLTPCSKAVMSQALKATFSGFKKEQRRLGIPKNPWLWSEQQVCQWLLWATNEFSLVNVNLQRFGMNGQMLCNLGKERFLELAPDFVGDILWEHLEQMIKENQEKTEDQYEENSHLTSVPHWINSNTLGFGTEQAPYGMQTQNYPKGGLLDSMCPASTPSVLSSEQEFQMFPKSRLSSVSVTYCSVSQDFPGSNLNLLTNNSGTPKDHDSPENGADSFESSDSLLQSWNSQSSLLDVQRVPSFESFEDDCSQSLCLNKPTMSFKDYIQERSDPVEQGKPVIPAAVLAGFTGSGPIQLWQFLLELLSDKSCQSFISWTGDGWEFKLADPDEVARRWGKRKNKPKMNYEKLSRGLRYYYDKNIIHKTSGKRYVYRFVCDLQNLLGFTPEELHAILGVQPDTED
Procedure, shortened: as §1

[14] = target: T9, SPDEF (Homo sapiens, UniProt O95238 1-335); conditions: protein: recombinant; tags: N-terminal GST; dsDNA, one strand shown
T9 sequence: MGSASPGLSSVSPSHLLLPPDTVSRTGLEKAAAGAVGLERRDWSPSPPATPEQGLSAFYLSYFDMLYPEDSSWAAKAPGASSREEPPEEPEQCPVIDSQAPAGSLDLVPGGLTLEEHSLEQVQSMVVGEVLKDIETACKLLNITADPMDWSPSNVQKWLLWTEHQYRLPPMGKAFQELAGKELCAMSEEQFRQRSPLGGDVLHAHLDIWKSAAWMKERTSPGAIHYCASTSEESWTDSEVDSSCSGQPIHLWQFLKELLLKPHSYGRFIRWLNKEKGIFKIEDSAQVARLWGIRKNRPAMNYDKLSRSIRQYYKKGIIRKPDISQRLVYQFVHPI
Procedure, shortened: as §1

[15] = target: T10, ETV7 (Homo sapiens, UniProt Q9Y603 1-341); conditions: protein: recombinant; tags: N-terminal GST; dsDNA, one strand shown
T10 sequence: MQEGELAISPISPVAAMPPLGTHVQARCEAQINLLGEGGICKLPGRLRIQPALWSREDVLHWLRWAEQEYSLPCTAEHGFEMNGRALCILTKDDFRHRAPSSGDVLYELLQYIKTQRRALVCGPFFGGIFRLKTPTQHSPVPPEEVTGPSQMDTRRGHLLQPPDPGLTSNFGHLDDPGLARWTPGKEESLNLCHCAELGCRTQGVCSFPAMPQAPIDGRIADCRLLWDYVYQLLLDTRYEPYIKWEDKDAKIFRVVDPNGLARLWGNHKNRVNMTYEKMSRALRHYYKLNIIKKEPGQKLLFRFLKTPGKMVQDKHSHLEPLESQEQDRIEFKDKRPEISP
Procedure, shortened: as §1

[16] = target: T11, ELF5 (Homo sapiens, UniProt Q9UKW6-2 1-255); conditions: protein: recombinant; tags: N-terminal GST; dsDNA, one strand shown
T11 sequence: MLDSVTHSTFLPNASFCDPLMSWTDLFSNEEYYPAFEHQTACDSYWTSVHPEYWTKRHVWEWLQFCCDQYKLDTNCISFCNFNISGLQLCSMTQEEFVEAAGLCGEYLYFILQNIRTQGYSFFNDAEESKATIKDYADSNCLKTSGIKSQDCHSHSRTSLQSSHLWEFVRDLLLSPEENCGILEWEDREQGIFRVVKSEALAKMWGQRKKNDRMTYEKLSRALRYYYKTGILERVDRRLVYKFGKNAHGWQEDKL
Procedure, shortened: as §1

[17] = target: T12, ETV3 (Homo sapiens, UniProt P41162-2 1-143); conditions: protein: recombinant; tags: N-terminal GST; dsDNA, one strand shown
T12 sequence: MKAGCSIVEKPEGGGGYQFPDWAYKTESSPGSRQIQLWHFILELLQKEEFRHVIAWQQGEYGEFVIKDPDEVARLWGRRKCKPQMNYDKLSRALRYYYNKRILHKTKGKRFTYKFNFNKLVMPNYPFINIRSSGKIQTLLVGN
Procedure, shortened: as §1

[18] = target: ETV6 (Homo sapiens, UniProt P41212 1-452); conditions: protein: recombinant; tags: N-terminal GST; dsDNA, one strand shown
Sequence of ETV6 (P41212 whole entry): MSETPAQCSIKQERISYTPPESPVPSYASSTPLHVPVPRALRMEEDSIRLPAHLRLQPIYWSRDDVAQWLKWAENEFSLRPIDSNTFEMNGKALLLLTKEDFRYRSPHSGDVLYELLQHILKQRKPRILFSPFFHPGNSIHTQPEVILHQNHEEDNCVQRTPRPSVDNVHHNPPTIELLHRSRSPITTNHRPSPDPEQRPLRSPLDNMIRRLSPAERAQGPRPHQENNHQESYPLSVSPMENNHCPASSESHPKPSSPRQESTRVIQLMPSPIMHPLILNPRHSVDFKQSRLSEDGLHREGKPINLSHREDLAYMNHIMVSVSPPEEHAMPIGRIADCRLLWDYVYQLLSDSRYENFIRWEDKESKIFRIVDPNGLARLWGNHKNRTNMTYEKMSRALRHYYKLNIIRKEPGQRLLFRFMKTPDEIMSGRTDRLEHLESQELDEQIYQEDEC
Procedure, shortened: as §1

Sequence	binding signal [1]	binding signal [2]	binding signal [3]	binding signal [4]	binding signal [5]	binding signal [6]	binding signal [7]	binding signal [8]	binding signal [9]	binding signal [10]	binding signal [11]	binding signal [12]	binding signal [13]	binding signal [14]	binding signal [15]	binding signal [16]	binding signal [17]	binding signal [18]
TAGCCT	1.26 fold enrichment (6-mer frequency, TF over GST control)	1.22 fold enrichment (6-mer frequency, TF over GST control)	1.43 fold enrichment (6-mer frequency, TF over GST control)	1.17 fold enrichment (6-mer frequency, TF over GST control)	1.24 fold enrichment (6-mer frequency, TF over GST control)	1.18 fold enrichment (6-mer frequency, TF over GST control)	1.22 fold enrichment (6-mer frequency, TF over GST control)	1.27 fold enrichment (6-mer frequency, TF over GST control)	1.53 fold enrichment (6-mer frequency, TF over GST control)	1.26 fold enrichment (6-mer frequency, TF over GST control)	1.28 fold enrichment (6-mer frequency, TF over GST control)	1.31 fold enrichment (6-mer frequency, TF over GST control)	1.25 fold enrichment (6-mer frequency, TF over GST control)	1.07 fold enrichment (6-mer frequency, TF over GST control)	1.2 fold enrichment (6-mer frequency, TF over GST control)	1.17 fold enrichment (6-mer frequency, TF over GST control)	1.32 fold enrichment (6-mer frequency, TF over GST control)	1.04 fold enrichment (6-mer frequency, TF over GST control)
AATGGT	1.27 fold enrichment (6-mer frequency, TF over GST control)	1.46 fold enrichment (6-mer frequency, TF over GST control)	1.05 fold enrichment (6-mer frequency, TF over GST control)	1.35 fold enrichment (6-mer frequency, TF over GST control)	1.43 fold enrichment (6-mer frequency, TF over GST control)	1.38 fold enrichment (6-mer frequency, TF over GST control)	1.32 fold enrichment (6-mer frequency, TF over GST control)	1.25 fold enrichment (6-mer frequency, TF over GST control)	1.1 fold enrichment (6-mer frequency, TF over GST control)	1.43 fold enrichment (6-mer frequency, TF over GST control)	1.38 fold enrichment (6-mer frequency, TF over GST control)	1.33 fold enrichment (6-mer frequency, TF over GST control)	1.33 fold enrichment (6-mer frequency, TF over GST control)	1.27 fold enrichment (6-mer frequency, TF over GST control)	1.41 fold enrichment (6-mer frequency, TF over GST control)	1.43 fold enrichment (6-mer frequency, TF over GST control)	1.4 fold enrichment (6-mer frequency, TF over GST control)	1.39 fold enrichment (6-mer frequency, TF over GST control)
